A selection: hits, their analogues and other compounds. The true share with any hit is near 2.3%.
CHRM1 PAM = positive allosteric modulators of human M1 muscarinic receptor; CHO-K1 hM1, Fluo-8 calcium fluorescence, ACh EC20; 0% = ACh EC20, 100% = maximal ACh; P11229; actives 0.088% (n = 360,000); activation, % at 3 µM; in the data active = activation above about 19%, passing the limit was not always enough
Target sequence (P11229 whole entry, looked up): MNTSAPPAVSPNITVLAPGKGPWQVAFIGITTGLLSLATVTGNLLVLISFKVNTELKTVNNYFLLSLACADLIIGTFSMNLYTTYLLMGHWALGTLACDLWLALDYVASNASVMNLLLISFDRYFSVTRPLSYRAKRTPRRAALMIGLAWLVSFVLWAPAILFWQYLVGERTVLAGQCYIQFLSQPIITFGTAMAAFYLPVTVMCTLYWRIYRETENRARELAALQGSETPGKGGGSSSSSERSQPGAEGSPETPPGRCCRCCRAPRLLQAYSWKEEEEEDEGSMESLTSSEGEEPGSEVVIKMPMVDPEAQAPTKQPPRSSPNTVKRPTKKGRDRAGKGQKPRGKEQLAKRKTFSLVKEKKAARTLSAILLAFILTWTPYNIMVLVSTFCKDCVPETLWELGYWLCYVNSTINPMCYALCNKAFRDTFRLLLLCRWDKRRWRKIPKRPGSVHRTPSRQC
M1 PAM parental = M1 PAM counterscreen hit in parental CHO-K1 cells; ATP EC20, Fluo-8 calcium fluorescence; 0% at ATP EC20, 100% at ATP max; activation, % at 3 µM; actives 0.02% (n = 360,000); AID 602247;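 active = activation above the run cutoff, the mean activation of all test compounds plus 3 SD, cut at about 40% in these data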;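 note: peak over basal fluorescence ratio in a 140 s read after ATP addition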
CHO-K1 Ca antag = M1 antagonist counterscreen hit in parental CHO-K1 cells; ATP-induced calcium, Fluo-8 fluorescence; inhibition, % at 3 µM; actives 0.6% (n = 360,000); AID 602250;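 active = inhibition above a per-plate cutoff, the plate's mean sample inhibition plus 3 SD, cut at about 24% in these data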
M1 ag = activates human CHRM1 receptor; P11229; CHO-K1 hM1, Fluo-8 calcium fluorescence, agonist mode; 0% DMSO, 100% acetylcholine EC100; activation, % at 3 µM; actives 0.33% (n = 360,000); AID 588814;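 active = activation above the run's mean compound activation plus 3 SD, cut at about 16% in these data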;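 note: peak over basal fluorescence ratio within a 140 s kinetic read after compound addition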
CHO-K1 Ca ag = nonselective activator or artifact in parental CHO-K1 cells | AID 602248 | actives 0.48% (n = 360,000) | activation, % at 3 µM | Fluo-8 calcium fluorescence; scaled to maximal ATP response, vehicle zero; in the data active = activation above about 15%;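 note: untransfected CHO-K1 host cells lacking M1 receptor as counterscreen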
CHRM1 antagonist = antagonists of human M1 muscarinic receptor | CHO-K1 hM1, Fluo-8 calcium fluorescence, ACh EC80 antagonist | actives 1.3% (n = 360,000) | inhibition, % at 3 µM | P11229;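 active = percent inhibition above its own plate's cutoff, namely the mean of that plate's compound wells plus 3 SD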;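 note: peak over basal fluorescence ratio during 140 s after agonist addition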
Of the large screens only hits and unclear results are named; the others gave an inactive call.

CCOc1ccc(NS(=O)(=O)c2ccc(C(=O)N3CCCC(C)C3)cc2)cc1 (stereo unspecified)	M1 ag 39, CHO-K1 Ca ag 31, CHRM1 antagonist 28
Cc1ccc(-c2ccc(CN3C(CC(C)C)C(=O)N(Cc4cn(CC5CCCCC5)nn4)CCS3(=O)=O)cc2)cc1 (stereo unspecified)	none
CC(C)[C@@H]1Cc2[nH]c(=O)[nH]c(=O)c2[C@H](C)O1	none (no result: CHRM1 PAM, M1 ag, CHRM1 antagonist)
O=C(CN1CCN(c2ncc(C(F)(F)F)cc2Cl)CC1)N1CCN(c2ncc(C(F)(F)F)cc2Cl)CC1	none
COc1ccc(CNC(=O)COc2ccc(S(=O)(=O)N3CCOCC3)cc2)cc1	none
CC(C)CNC(=S)N1CCC(c2nc(-c3ccc(F)cc3)no2)CC1	CHRM1 antagonist 33
O=C(NC1CCCCCCC1)c1cc(COc2ccc3ncccc3c2)on1	CHO-K1 Ca antag 28.8, CHRM1 antagonist 49.4
CCOC(=O)[C@@H]1[C@H]2COc3ccccc3[C@@H]2N2C(=O)N(c3ccc(C(F)(F)F)cc3)C(=O)[C@@]12C	none
CC1CCCN(CCCNC(=O)C2CCCN(c3ncnc4c3nc3n4CCCCC3)C2)C1 (stereo unspecified)	none
O=C(CN1CCN(C(c2ccccc2)c2ccccc2)CC1)N1CCN(c2ccccc2)CC1	CHRM1 antagonist 81.2
COc1ccc(-c2sc3ccccc3c2-c2ccc(OC)cc2F)cc1	none (no result: CHRM1 PAM, M1 ag, CHRM1 antagonist)
CCNC(=O)C1(C)CCCN(C(=O)c2cc3ccccc3s2)C1 (stereo unspecified)	none
COc1ccc(S(=O)(=O)N2CCOCC2)cc1NC(=O)c1ccc2c(c1)OCO2	none
COc1ccc(CNC(=O)Cc2nn(C)c(=O)c3ccccc23)cc1	CHO-K1 Ca antag 23.9
COc1ccc(N2C(=O)CSC23C(=O)N2CCCc4cccc3c42)cc1 (stereo unspecified)	CHRM1 antagonist 85.3
COc1ccc(C(=O)NC(=S)Nc2ccc(CN3CCOCC3)cc2)cc1Cl	none
Cc1cc(NC(=O)COC(=O)c2n[nH]c3ccccc23)no1	CHO-K1 Ca antag 28.9
O=c1c2ccccc2ncn1-c1ccc([N+](=O)[O-])cc1Cl	CHO-K1 Ca antag 24.0
COc1ccc(NS(=O)(=O)c2cccc(C(=O)NCC(c3ccc(OC)cc3)N3CCCC3)c2)cc1 (stereo unspecified)	none
CCOC(=O)[C@]12CCCC=C1N(Cc1ccc(Cl)cc1Cl)C(=O)[C@H](CC(=O)N1CCN(C(=O)c3ccco3)CC1)C2	none (no result: CHRM1 PAM, M1 ag, CHRM1 antagonist)
CNC(=O)CN(c1ccc2c(c1)OCCO2)S(C)(=O)=O	none
Cc1c(C(=O)NCc2ccc([N+](=O)[O-])cc2)sc(=O)n1Cc1ccc(-c2ccccc2)cc1	none
O=C(CC1NCCc2ccccc21)Nc1ccc(Oc2ccccc2)cc1 (stereo unspecified)	CHO-K1 Ca ag 20.0
COc1ccc(-n2c(COc3cccc4ccccc34)nnc2SC(C)C(=O)O)cc1 (stereo unspecified)	CHO-K1 Ca antag 31.6
CN(c1ccccc1)S(=O)(=O)c1ccc(C(=O)NCC(c2ccco2)N2CCCCC2)cc1 (stereo unspecified)	CHRM1 antagonist 36
O=[N+]([O-])c1ccccc1/C=N\N1CCN(c2ccccc2)CC1	CHO-K1 Ca ag 28
OC[C@@H]1CN(Cc2ccco2)C[C@H](n2cnc3c(Nc4ccccc4)ncnc32)O1	none
O=C(c1ccccc1)c1ccc(C(=O)N2CCN(c3ccccc3O)CC2)cc1	none
COc1ccc([C@H]2C[C@H](O)[C@@H](n3cc(COC(=O)c4ccccc4)nn3)CN2Cc2cccs2)cc1	CHO-K1 Ca antag 30.9
C#CCNC(=O)C[C@@H]1C[C@@]2(C(=O)OCC)CCCC=C2N(CCCCCCCC)C1=O	none (no result: CHRM1 PAM, M1 ag, CHRM1 antagonist)
COc1ccccc1CCNC(C)CCc1ccc(O)cc1 (stereo unspecified)	none
Cc1ccc(CN2C(=O)C(C)Sc3ccc(C#N)cc32)cc1 (stereo unspecified)	none
N#C/C(=C/c1cccc(O)c1)C(=O)NCc1ccc(Cl)cc1	M1 ag 17, CHRM1 antagonist 28
CC1(C(=O)NS(=O)(=O)C2CC2)CCCN(C(=O)c2cccnc2Oc2ccccc2)C1 (stereo unspecified)	none
Cc1ccc(S(=O)(=O)N2[C@@H](c3ccc(Cl)cc3)C(C(=O)OC(C)(C)C)=CC[C@H]2c2ccc(Cl)c(Cl)c2)cc1	none
CCn1c(SCC(=O)NCc2ccc3c(c2)OCO3)nnc1-c1cccs1	none
O=C(COc1ccc(Cl)cc1Cl)Nc1ccc(CN2CCCCC2)cc1	CHRM1 antagonist 21.1
CCc1nc2ccc(C(=O)Nc3cc(-c4ccccc4)ccc3OC)cn2c1N(C)C(=O)c1cccc(OC)c1	none
CCOC(=O)N1CCN(C(=O)CCS(=O)(=O)c2ccc(Br)s2)CC1	CHO-K1 Ca antag 27
CC(C)[C@@H]1CC[C@@H](C)C[C@H]1O	none
COc1ccc(NC(=O)C(c2cc3c(cc2[N+](=O)[O-])OCO3)N(C)Cc2ccccc2)cc1 (stereo unspecified)	CHO-K1 Ca ag 21.9
CC(=O)c1ccc(NC(=O)CSc2nc(=O)n3cccc(C)c3n2)cc1	CHO-K1 Ca antag 44
O=C(Nc1ccccc1)c1ccccc1OCC(O)CN1C(=O)c2ccccc2S1(=O)=O (stereo unspecified)	CHRM1 antagonist 50
COc1cc2c(cc1OC)C(CNC(=O)C=Cc1ccccc1)C2 (stereo unspecified)	none
CCCCCCn1c(=O)[nH]c2nc3cc(N)c(C)cc3nc2c1=O	CHO-K1 Ca antag 29, M1 ag 61, CHO-K1 Ca ag 60, CHRM1 antagonist 32
Cc1ccc(Cl)cc1-c1cc(C(=O)NCc2cc(C(F)(F)F)cc(C(F)(F)F)c2)[nH]n1	CHRM1 antagonist 46.5
COc1ccccc1NC(=O)N1c2ccc(F)cc2CCC1C (stereo unspecified)	CHO-K1 Ca antag 24
CC1(C(=O)NS(=O)(=O)c2ccc(F)cc2F)CCN1C(=O)Cc1ccccc1 (stereo unspecified)	none
CCCN(CCC)CCCOC(=O)c1ccc(Cl)cc1Cl	CHRM1 antagonist 68
CN(C)S(=O)(=O)c1cccc(CSCc2cccc(S(=O)(=O)N(C)C)c2)c1	CHO-K1 Ca antag 50, CHO-K1 Ca ag 18, CHRM1 antagonist 38
CCNC(=O)C1(C)CCCN(Cc2ccc3ccccc3c2Br)C1 (stereo unspecified)	none
Cc1ccc(C(=O)NCCc2nnc3ccc(SCC(=O)Nc4nnc(C)s4)nn23)cc1	none
COc1ccc(N2CC(C(=O)Nc3c4c(nn3-c3ccc(OC)cc3)CS(=O)(=O)C4)CC2=O)cc1 (stereo unspecified)	CHRM1 PAM 26
O=C(N/N=C/c1cccnc1)/C(=C\c1cccs1)NC(=O)c1ccccc1	CHO-K1 Ca ag 18.8
CC(C)NC(=O)c1ccc2c(c1)N(CC(=O)N1CCCC1)C(=O)C(C)(C)O2	none
CC(=O)Nc1cccc(/C(C)=N/Nc2ccc(S(=O)(=O)Nc3ccccc3C(=O)O)cc2[N+](=O)[O-])c1	none
O=C(Nc1cccc(Cl)c1)Nc1cc(S(=O)(=O)N2CCCCC2)ccc1Cl	CHO-K1 Ca antag 38, CHRM1 antagonist 25
CCC(C)n1c(SCC(=O)NC2CC2)nc2ccccc2c1=O (stereo unspecified)	none

From PubChem BioAssay
